These results are taken from publication PMC5540273 (PLoS ONE, 2017).

Several values for one entry are separate records, joined by “and”; a condition that tells them apart may be missing. Equal entries are not always repeated. Where two headings read alike, the source gives them in different places.

For one assay, the system named is CDK4. As to conditions: n = 1.
Another assay concerns CDK5. As to conditions: concentration: 1 μM, replicates: in singlicate; n = 1.
In a further assay the test system is CDK7. To be noted: n = 1.
For the next assay, the system named is CDK8. As to conditions: concentration: 1 μM, replicates: in singlicate; n = 1.
In another assay the test system is CDK9. As to conditions: n = 1.
For another assay, the system named is CDKL1. To be noted: concentration: 1 μM, replicates: in singlicate; n = 1.
In another assay the test system is CDKL2. To be noted: n = 1.
The next assay concerns CDKL3. To be noted: concentration: 1 μM, replicates: in singlicate; n = 1.
The next assay concerns CDKL5. To be noted: concentration: 1 μM, replicates: in singlicate; n = 1.
In the next assay the test system is CHEK1. To be noted: n = 1.
Setting [1] is: concentration: 1 μM, replicates: in singlicate.
[2] abbreviates: concentration: 1 μM,replicates: in singlicate, 1 µM.
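Further: KINOMEscan kinase panel screen.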

Turning to `Fc1cc(Cl)ccc1Nc1ccnc2cc(-c3ccc(CN4CCCCC4)o3)ccc12` [GW560116], the “%Inh” value with CDK4 (setting [1]) is listed as 35%; with CDK5, 0%; in the assay with CDK7 (setting [1]), 0%; in the assay with CDK8, 28%; in the assay on CDK9 (setting [1]), 0%; with CDKL1, 0%. In addition, the “%Inh” value in the assay on CDKL2 (setting [1]) is 2%; in the assay with CDKL3, 0%; with CDKL5, 0%; in the assay with CHEK1 (setting [1]) it was 0%.
Turning to `COc1ccccc1-c1ccc2c(NC(=O)C3CC3)n[nH]c2n1` [SB-711239], the “%Inh” value is reported as 33% in the assay on CDK4 (setting [1]); 0% in the assay with CDK5; 0% in the assay with CDK7 (setting [1]); 44% in the assay on CDK8; 0% with CDK9 (setting [1]); 18% in the assay on CDKL1. Moreover, the “%Inh” value with CDKL2 (setting [1]) worked out at 23%; in the assay with CDKL3, 20%; in the assay on CDKL5, 3%; in the assay with CHEK1 (setting [1]), 11%.
Take `COc1ccc(C2=C(Nc3cccc(C(=O)O)c3)C(=O)NC2=O)cc1` [SB-390765]: the “%Inh” value in the assay with CDK4 (setting [1]) was 51%; with CDK5 it was 16%; with CDK7 (setting [1]), 3%; in the assay with CDK8, 0%; in the assay on CDK9 (setting [1]), 1%; with CDKL1, 0%. The “%Inh” value is given as 37% in the assay with CDKL2 (setting [1]), 0% with CDKL3, 13% with CDKL5 and 0% in the assay with CHEK1 (setting [1]).
`COc1cccc(NC(=O)NC2CCN(c3ccnc(Nc4ccc(F)cc4)n3)C2)c1` (stereo not drawn) [GSK1379721]: the “%Inh” value in the assay with CDK4 (setting [1]) came to 0%; in the assay with CDK5 it was 0%; in the assay on CDK7 (setting [1]), 0%; in the assay with CDK8 it was 61%; in the assay with CDK9 (setting [1]), 14%; in the assay with CDKL1, 5%. In addition, the “%Inh” value in the assay with CDKL2 (setting [1]) was 61%; in the assay on CDKL3, 0%; with CDKL5 it was 7%; in the assay with CHEK1 (setting [1]), 2%.
`Cn1ccc2ncnc(Oc3cccc(C(=O)Nc4ccccc4)c3)c21`: the “%Inh” value in the assay on CDK4 (setting [1]) is 0%; in the assay on CDK5, 16%; in the assay with CDK7 (setting [1]), 4%; with CDK8 it was 22%; with CDK9 (setting [1]), 1%; in the assay with CDKL1 it was 0%. Further, the “%Inh” value with CDKL2 (setting [1]) is on record as 13%; with CDKL3, 0%; in the assay on CDKL5 it was 0%; with CHEK1 (setting [1]) it was 0%.
Take `COc1ccc(CNC(=O)NC2CCN(c3ccnc(Nc4cc(OC)c(OC)c(OC)c4)n3)C2)cc1` (stereo not drawn) [GSK1379748]: the “%Inh” value in the assay with CDK4 (setting [1]) was 36%; in the assay with CDK5 it was 0%; in the assay on CDK7 (setting [1]) it was 0%; with CDK8, 51%; with CDK9 (setting [1]) it was 0%; with CDKL1, 15%. The “%Inh” value is on record as 20% in the assay on CDKL2 (setting [1]), 0% in the assay on CDKL3, 0% in the assay on CDKL5 and 0% in the assay on CHEK1 (setting [1]).
`CN1C(=O)C(Nc2ccc(Cl)c(C(=O)O)c2)=C(c2ccc(Cl)cc2)C1=O` [SB-404290]: the “%Inh” value in the assay with CDK4 (setting [1]) is 47%; in the assay with CDK5, 0%; in the assay with CDK7 (setting [1]), 0%; in the assay on CDK8 it was 0%; with CDK9 (setting [1]), 0%; in the assay on CDKL1, 1%. In addition, the “%Inh” value in the assay with CDKL2 (setting [1]) is given as 13%; with CDKL3, 0%; with CDKL5 it was 16%; in the assay with CHEK1 (setting [1]), 0%.
For the compound `CC1=C(C(=O)Nc2cc3cn[nH]c3cc2F)C(c2ccc(C(F)(F)F)cc2)CC(=O)N1` (stereo not drawn) [GSK429286], the “%Inh” value amounted to 11% in the assay with CDK4 (setting [1]); 0% in the assay on CDK5; 0% in the assay with CDK7 (setting [1]); 18% with CDK8; 0% with CDK9 (setting [1]); 0% with CDKL1. Further, the “%Inh” value is on record as 4% in the assay with CDKL2 (setting [1]), 0% with CDKL3, 10% in the assay on CDKL5 and 7% with CHEK1 (setting [1]).
In the case of `Cc1cc(N2Cc3ccccc3C2)nc(Nc2ccc(S(=O)(=O)N3CCOCC3)cc2)n1.Cl` [GSK1669917], the “%Inh” value is reported as 0% with CDK4 (setting [1]); 0% with CDK5; 0% in the assay with CDK7 (setting [1]); 33% in the assay with CDK8; 0% in the assay with CDK9 (setting [1]); 0% in the assay with CDKL1. For the same compound, the “%Inh” value in the assay on CDKL2 (setting [1]) is 0%; in the assay on CDKL3 it was 0%; in the assay with CDKL5 it was 6%; with CHEK1 (setting [1]), 0%.
Turning to `O=C(Nc1n[nH]c2cc(-c3cccc(F)c3F)ccc12)C1CC1` [SB-733894], the “%Inh” value in the assay on CDK4 (setting [1]) was 0%; with CDK5 it was 0%; in the assay with CDK7 (setting [1]), 17%; with CDK8 it was 89%; in the assay with CDK9 (setting [1]) it was 5%; in the assay on CDKL1, 37%. In addition, the “%Inh” value worked out at 95% in the assay with CDKL2 (setting [1]), 48% with CDKL3, 0% with CDKL5 and 3% in the assay on CHEK1 (setting [1]).
Take `Cc1cccc(-c2nc(Nc3ccc4[nH]ncc4c3)c3ccccc3n2)n1` [GW857175]: the “%Inh” value in the assay with CDK4 (setting [1]) came to 0%; with CDK5 it was 3%; in the assay with CDK7 (setting [1]), 8%; in the assay on CDK8 it was 0%; in the assay with CDK9 (setting [1]), 0%; in the assay on CDKL1 it was 0%. Further, the “%Inh” value was found to be 7% with CDKL2 (setting [1]), 4% in the assay on CDKL3, 18% in the assay on CDKL5 and 4% in the assay on CHEK1 (setting [1]).
`Cc1csc(-c2nc(Nc3ccncc3)c3ccccc3n2)n1` [GW869640]: the “%Inh” value in the assay on CDK4 (setting [1]) is recorded as 20%; in the assay with CDK5, 13%; with CDK7 (setting [1]), 31%; with CDK8 it was 0%; in the assay with CDK9 (setting [1]) it was 9%; with CDKL1, 6%. Besides, the “%Inh” value came out at 1% in the assay on CDKL2 (setting [1]), 19% with CDKL3, 19% in the assay on CDKL5 and 7% with CHEK1 (setting [1]).
Take `C[C@@H]1CCCCN1c1cc(-c2ccc3c(N)n[nH]c3c2)nc(N)n1` [GSK2258759]: the “%Inh” value in the assay on CDK4 (setting [1]) was 21%; with CDK5, 0%; in the assay on CDK7 (setting [1]), 0%; in the assay with CDK8, 20%; in the assay with CDK9 (setting [1]), 0%; in the assay with CDKL1, 6%. Besides, the “%Inh” value in the assay with CDKL2 (setting [1]) is 6%; in the assay on CDKL3 it was 0%; in the assay on CDKL5 it was 0%; with CHEK1 (setting [1]), 0%.
In the case of `COc1ccc(Nc2nccc(-c3cccc(NC(=O)c4cc5cc(F)ccc5[nH]4)c3)n2)cc1` [GSK1229782], the “%Inh” value with CDK4 (setting [1]) came to 48%; in the assay with CDK5, 1%; in the assay with CDK7 (setting [1]), 4%; in the assay on CDK8, 56%; in the assay with CDK9 (setting [1]) it was 0%; with CDKL1 it was 12%. In addition, the “%Inh” value in the assay on CDKL2 (setting [1]) is reported as 30%; in the assay with CDKL3, 0%; in the assay on CDKL5, 0%; in the assay on CHEK1 (setting [1]), 0%.
For the compound `COc1ccc2nc(-c3cccc(C)n3)nc(Nc3ccncc3)c2c1` [GSK204919], the “%Inh” value in the assay on CDK4 (setting [1]) was 0%; with CDK5 it was 0%; with CDK7 (setting [1]) it was 0%; in the assay with CDK8 it was 7%; in the assay on CDK9 (setting [1]), 0%; with CDKL1, 4%. In addition, the “%Inh” value in the assay on CDKL2 (setting [1]) is recorded as 24%; in the assay on CDKL3, 0%; in the assay with CDKL5, 0%; with CHEK1 (setting [1]), 10%.
On to `CS(=O)(=O)c1ccc(-c2c(-c3ncn[nH]3)sc(N3CCOCC3)c2C#N)cc1`, for which the “%Inh” value in the assay with CDK4 (setting [1]) came to 1%; with CDK5 it was 38%; in the assay with CDK7 (setting [1]), 31%; in the assay with CDK8, 18%; in the assay with CDK9 (setting [1]) it was 6%; in the assay with CDKL1, 22%. Further, the “%Inh” value in the assay on CDKL2 (setting [1]) amounted to 7%; with CDKL3, 13%; in the assay on CDKL5, 0%; with CHEK1 (setting [1]), 0%.
As to `Cc1cccc(-c2nc(-c3ccc(S(C)(=O)=O)cc3)sc2-c2ccnc(NCCc3ccccc3)c2)c1`, the “%Inh” value is given as 0% with CDK4 (setting [1]); 9% in the assay with CDK5; 2% in the assay on CDK7 (setting [1]); 15% in the assay on CDK8; 1% in the assay on CDK9 (setting [1]); 14% in the assay on CDKL1. The “%Inh” value is given as 13% with CDKL2 (setting [1]), 10% in the assay on CDKL3, 23% in the assay on CDKL5 and 0% in the assay on CHEK1 (setting [1]).
As to `CSc1nn2c(=O)cc(N3CCOCC3)nc2n1Cc1cccc(C(F)(F)F)c1C` [GSK2363608], the “%Inh” value in the assay on CDK4 (setting [2]) was 15% and 0%; in the assay with CDK5 it was 0%; in the assay with CDK7 (setting [2]) it was 7% and 0%; in the assay with CDK8, 0%; in the assay on CDK9 (setting [2]) it was 7% and 0%; with CDKL1, 0%. In addition, the “%Inh” value with CDKL2 (setting [2]) is 17% and 30%; in the assay with CDKL3 it was 0%; in the assay on CDKL5, 0%; in the assay with CHEK1 (setting [2]) it was 4% and 11%.
